Source: paper PMC6212833
In all, about 2,000 compounds were measured (“B-score”: median about -0.0024, highest 2% from about 4 on). This is one part of a sample in which the highest values are shown more often than they occur.

What follows are molecules tested on Balamuthia mandrillaris (ATCC PRA-291) trophozoites, axenic culture (assay: primary screen, b score). Conditions: 20 µM.
Method: Screening of a clinically approved library of compounds, compiled by the Small Molecule Discovery Center (SMDC) at the UCSF, was completed at 20 µM in 0.2% DMSO. All 2,177 drugs in the library were stored as 10 mM stocks dissolved in 100% DMSO (Sigma-Aldrich) at −20°C. B. mandrillaris amoebae were resuspended in axenic medium and distributed into opaque 384-well plates (Corning) at a density of 3,000 amoebae per well using a BioMek NX liquid handler. Negative-control wells were treated with vehicle only (0.2% DMSO in axenic medium), and positive-control wells simulating total destruction of amoebae were seeded with amoeba lysate generated by 3 consecutive freeze-thaw cycles. Following 72 h of incubation, 30 µl of CellTiter Glo reagent (CTG; Promega) was added to each well. The luminescence was measured with a Promega GloMax-Multi+ plate reader at 2, 4, and 8 h after CTG addition. […] The B-score, representing a plate-based statistical approach for correcting row, column, and edge effects, was also calculated for each compound in the library (75).

SMILES | B-score
C#C[C@]1(O)CC[C@H]2[C@@H]3CCc4cc(O)ccc4[C@H]3CC[C@@]21C | 1.29
O=C(O)CN(CCN(CC(=O)O)CC(=O)O)CC(=O)O [130802-L4] | 1.65
CCOC(=O)[C@H](CCc1ccccc1)N[C@@H](C)C(=O)N1[C@H](C(=O)O)C[C@@H]2CCC[C@@H]21 | 0.0961
CC(=O)Nc1ccccc1 | 1.19
O=C(Nc1ccccc1)c1ccccc1O | 2.94
O=C(CCCCCCC(=O)Nc1ccccc1)NO | 6.71
CO[C@@]1(NC(=O)C(C(=O)O)c2ccc(O)cc2)C(=O)N2C(C(=O)O)=C(CSc3nnnn3C)CO[C@@H]21 (some centres unmarked) | -2.22
Clc1ccccc1C(c1ccccc1)(c1ccccc1)n1ccnc1 | 0.597
CN[C@@H]1C(OC2[C@H](O[C@H]3[C@H](O)[C@@H](O)[C@H](N=C(N)N)[C@@H](O)[C@@H]3N=C(N)N)OC(C)[C@]2(O)CO)OC(CO)C(O)C1O (some centres unmarked) | -0.0786
CN1C[C@H](C(=O)N[C@]2(C)O[C@@]3(O)C4CCCN4C(=O)[C@H](Cc4ccccc4)N3C2=O)C=C2c3cccc4[nH]cc(c34)C[C@H]21 (some centres unmarked) | 0.00794
O=S(=O)(O)CCCS(=O)(=O)O | -0.716
CN1C(=O)CC(C)(c2ccccc2)C1=O (centres unmarked) | -0.587
N=C(N)N/N=C\c1c(Cl)cccc1Cl | 1.73
CN(C)CCCOc1nn(Cc2ccccc2)c2ccccc12 [255688-L2] | -0.0539
O=C(O)c1nn(Cc2ccc(Cl)cc2Cl)c2ccccc12 | 4.66
CCn1nc(C(=O)O)c(=O)c2cc3c(cc21)OCO3 | 0.0115
Nc1nc(N)nc(-c2cc(Cl)ccc2Cl)n1 | -4.01
O=C(N/N=C/c1ccc([N+](=O)[O-])o1)c1ccc(O)cc1 | -0.646
CO[C@H]1/C=C/O[C@@]2(C)Oc3c(C)c(O)c4c(O)c(c(/C=N/N5CCN(C6CCCC6)CC5)c(O)c4c3C2=O)NC(=O)/C(C)=C\C=C\[C@H](C)[C@H](O)[C@@H](C)[C@@H](O)[C@@H](C)[C@H](OC(C)=O)[C@@H]1C | 2.93
CC1=NN(c2ccccc2)C(=O)C1 | -0.154
CC(=O)[C@]1(O)Cc2c(O)c3c(c(O)c2[C@@H](O[C@H]2C[C@H](N)[C@H](O)[C@H](C)O2)C1)C(=O)c1ccccc1C3=O | -0.033
COc1cccc2c1C(=O)c1c(O)c3c(c(O)c1C2=O)C[C@@](O)(C(=O)CO)C[C@@H]3O[C@H]1C[C@H](N)[C@H](O)[C@H](C)O1 | 9.99
COc1cccc2c1C(=O)c1c(O)c3c(c(O)c1C2=O)C[C@@](O)(C(C)=O)C[C@@H]3O[C@H]1C[C@H](N)[C@H](O)[C@H](C)O1 | 0.546
COc1cccc2c1C(=O)c1c(O)c3c(c(O)c1C2=O)C[C@@](O)(C(=O)CO)C[C@@H]3O[C@H]1C[C@H](N)[C@@H](O)[C@H](C)O1 | 4.02
CCCCC(=O)OCC(=O)[C@]1(O)Cc2c(O)c3c(c(O)c2[C@@H](O[C@H]2C[C@H](NC(=O)C(F)(F)F)[C@H](O)[C@H](C)O2)C1)C(=O)c1c(OC)cccc1C3=O | -0.809
COc1cccc2c1C(=O)c1c(O)c3c(c(O)c1C2=O)C[C@@](O)(C(=O)CO)C[C@@H]3OC1C[C@H](N)[C@H](O)[C@H](C)O1 (some centres unmarked) | 0.333
